Results on 67 compounds are retold here after article PMC4336329 (PLoS ONE, 2015).

About 2,200 (0.71%) of roughly 310,000 compounds showed an effect of 50% or more. Effects have a minus sign here. The entries come from a sample that favours strong results as a whole.

Sequence of human ether-à-go-go-related gene (hERG) potassium channel (Q12809 whole entry, looked up): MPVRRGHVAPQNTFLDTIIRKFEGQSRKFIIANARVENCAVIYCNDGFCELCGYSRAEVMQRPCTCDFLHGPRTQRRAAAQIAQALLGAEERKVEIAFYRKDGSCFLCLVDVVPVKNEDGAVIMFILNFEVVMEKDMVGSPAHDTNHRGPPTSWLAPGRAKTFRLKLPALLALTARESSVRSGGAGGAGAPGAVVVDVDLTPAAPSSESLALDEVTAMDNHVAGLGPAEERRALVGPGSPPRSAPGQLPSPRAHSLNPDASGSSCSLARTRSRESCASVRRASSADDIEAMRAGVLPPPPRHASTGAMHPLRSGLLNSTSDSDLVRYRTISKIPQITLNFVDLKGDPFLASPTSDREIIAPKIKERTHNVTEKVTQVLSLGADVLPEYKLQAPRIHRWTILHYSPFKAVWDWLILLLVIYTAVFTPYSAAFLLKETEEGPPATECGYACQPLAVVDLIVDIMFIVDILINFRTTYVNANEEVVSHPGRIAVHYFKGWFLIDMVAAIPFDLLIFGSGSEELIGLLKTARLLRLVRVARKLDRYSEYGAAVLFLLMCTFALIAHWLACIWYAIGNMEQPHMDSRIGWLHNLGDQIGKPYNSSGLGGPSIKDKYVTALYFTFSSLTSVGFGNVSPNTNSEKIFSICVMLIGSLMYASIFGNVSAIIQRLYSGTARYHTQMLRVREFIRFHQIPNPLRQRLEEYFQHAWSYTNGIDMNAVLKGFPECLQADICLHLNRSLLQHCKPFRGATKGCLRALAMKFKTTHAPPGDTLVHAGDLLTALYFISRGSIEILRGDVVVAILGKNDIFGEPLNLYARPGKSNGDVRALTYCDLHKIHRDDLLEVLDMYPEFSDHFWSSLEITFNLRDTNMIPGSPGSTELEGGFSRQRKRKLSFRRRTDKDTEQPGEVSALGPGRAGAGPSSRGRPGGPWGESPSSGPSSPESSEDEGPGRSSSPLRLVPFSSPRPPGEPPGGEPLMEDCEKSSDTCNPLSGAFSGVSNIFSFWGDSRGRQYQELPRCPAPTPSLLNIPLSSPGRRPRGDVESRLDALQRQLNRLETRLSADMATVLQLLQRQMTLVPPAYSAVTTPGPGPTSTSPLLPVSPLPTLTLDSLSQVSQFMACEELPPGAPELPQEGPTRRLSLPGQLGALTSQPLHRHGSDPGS

The experiment has as its target human ether-à-go-go-related gene (hERG) potassium channel (human, UniProt Q12809). Put plainly: primary screen, population patch clamp on CHO cells stably expressing hERG; higher = less effect of the substance.
Take `CCN1C(=O)[C@H]2[C@@H](c3ccc(-c4ccc(OC)cc4)cc3)N3CCC[C@@]3(C(=O)OC)[C@H]2C1=O.O=C(O)C(F)(F)F`: the “hERG current change (%, negative = inhibition) at 1uM” value is given as 11.6%. For `CC(C)n1c(N)c(C#N)c2ccc([N+](=O)[O-])cc2c1=O`, the “hERG current change (%, negative = inhibition) at 1uM” value stood at -6.91%. Take `CCOc1ccc(C(=O)N2CCN(c3ccccc3)CC2)cc1`: the “hERG current change (%, negative = inhibition) at 1uM” value was determined as -0.559%. In the case of `O=C(CSc1ccc2nnc(-c3cccnc3)n2n1)NCc1ccc2c(c1)OCO2`, the “hERG current change (%, negative = inhibition) at 1uM” value is 4.47%. In the case of `CC(=O)c1cc(CN2CCC(n3nccc3NC(=O)c3ccccc3Cl)CC2)cs1`, the “hERG current change (%, negative = inhibition) at 1uM” value was -40.5%. In the case of `COc1ccc(OC)c(CN2CCN(Cc3cc(=O)oc4cc(O)ccc34)CC2)c1` it was -67%; in that of `O=C(CCNS(=O)(=O)c1ccccc1F)N1CCN(Cc2ccccc2)CC1`, 8.79%. For the compound `CCN(CC)C(=O)CSc1nc2c(sc(=S)n2CC)c(=O)n1-c1ccccc1`, the “hERG current change (%, negative = inhibition) at 1uM” value turned out to be -13.3%. In the case of `Cc1cccc(C(=O)O/N=C(\N)CS(=O)(=O)c2ccccc2)c1` it was 5.74%; in that of `CCCN(CCC)CCCNC(=O)c1cn(CC)c2ccc(S(=O)(=O)N3CCc4ccccc4C3)cc2c1=O`, -47.9%; in that of `COC(=O)c1cc2c(=O)n3ccccc3nc2n(Cc2cccnc2)c1=N`, -51.5%. In the case of `CCOC(=O)C1CCN(C/C=C/c2ccccc2)CC1` it was 4.64%. In the case of `CCCn1c(=NC(=O)c2ccco2)c(C(=O)OCC)cc2c(=O)n3ccccc3nc21` it was -6.68%; in that of `O=C(c1ccccc1)C1CCN(CC(=O)N2CCN(c3ccccc3)CC2)CC1`, 10.9%.

`CN1CCN(C(=O)/C(=C/c2cccs2)NC(=O)c2ccco2)CC1`: the “hERG current change (%, negative = inhibition) at 1uM” value is listed as -62.1%.

Regarding `CCN1CCN(CCCNC(=O)CCc2nc(-c3ccc(OC)cc3)no2)CC1`, the “hERG current change (%, negative = inhibition) at 1uM” value is 6.54%. In the case of `Cc1[nH]c2ccccc2c1C(=O)/C=C/c1ccccc1Cl` it was 14.6%; in that of `Cn1c(=O)c2c(nc(SCCN3CCCCC3)n2Cc2ccccc2)n(C)c1=O`, -66%. In the case of `COc1ccc(CCN(C)CC(O)COc2ccc(C(C)=O)cc2OC)cc1OC` (stereo not shown) it was 8.67%; in that of `Cc1[nH][nH]c(=O)c1C=NCc1cccnc1`, 14.3%. In the case of `O=C(N/C(=C\c1ccc([N+](=O)[O-])cc1)C(=O)N1CCOCC1)c1ccco1` it was -57.1%. In the case of `FC(F)Oc1ccc(-n2cc(-c3ccc(Cl)cc3)[n+]3c2CCCCC3)cc1.[Br-]`, the “hERG current change (%, negative = inhibition) at 1uM” value is -45.2%. In the case of `Cl.OC(CN1C2=NCCN2c2ccccc21)c1ccc2c(c1)OCO2` (stereo not shown) it was -27.7%. In the case of `COc1ccccc1Nc1nc(N)nc(CN2CCN(c3ccccc3F)CC2)n1` it was -9.68%. In the case of `Cc1ccc2nsnc2c1NC(=O)c1cccnc1Cl` it was 15.1%. As for `O=C1c2ccccc2C(=O)N1CSc1ncccn1`, the “hERG current change (%, negative = inhibition) at 1uM” value is 1.65%. In the case of `O=C(CN1CCN(c2ccc(Cl)cc2)CC1)NCc1ccccc1` it was -23.6%; in that of `CCCCC(c1nnnn1C1CCCC1)N1CCN(C2CCCC2)CC1.Cl` (stereo not shown), -82%; in that of `CCN(C(=O)CSc1nc2ccccc2c(=O)n1-c1ccc(C)cc1)C1CCS(=O)(=O)C1` (stereo not shown), 1.16%. In the case of `COc1cccc(N2CCN(CC(=O)c3c(C)[nH]c4ccccc34)CC2)c1` it was -10.9%. In the case of `CN1CCN(c2ccc([N+](=O)[O-])cc2NC(=O)c2cccs2)CC1` it was -14.2%; in that of `CCN1CCCC1Cn1cnc2c([nH]c3ccc(C)cc32)c1=O` (stereo not shown), -63.4%.

Turning to `CSc1sc(C(=O)Nc2ccc(F)cc2F)c2c1C=CCC2`, the “hERG current change (%, negative = inhibition) at 1uM” value is reported as 11.8%. In the case of `Clc1ccc(Oc2nc(N3CCOCC3)nc(N3CCOCC3)n2)c(C2CCCCC2)c1` it was 10.6%. For the compound `CC(C)c1csc(CN2CCN(Cc3ccccc3)C(CCO)C2)n1` (stereo not shown), the “hERG current change (%, negative = inhibition) at 1uM” value worked out at 10.1%. In the case of `Cc1ccc(C)c(OCCC(=O)NNC(=O)c2ccccc2)c1` it was 10.8%. In the case of `Cc1ccc2c(c1)NC(=O)C(CC(=O)NCCCN1CCCC1)O2` (stereo not shown) it was 12.4%. In the case of `CCOC(=O)c1[nH]c(C)c(C(=O)N2CCN(c3ccccc3)CC2)c1C` it was -3.94%; in that of `CC(OC(=O)CCC(=O)c1ccccc1)C(=O)Nc1ccc(F)cc1` (stereo not shown), -299%; in that of `c1ccc2c(c1)CCCn1nnnc1-2`, 6.71%. Consider `Cn1cccc1/C=N/N1CCN(c2ccccc2)CC1`, for which the “hERG current change (%, negative = inhibition) at 1uM” value is reported as 18.1%. `COc1ccc(C(=O)N2N=C(c3cccc(NS(C)(=O)=O)c3)CC2c2cccs2)cc1` (stereo not shown): the “hERG current change (%, negative = inhibition) at 1uM” value is recorded as -22.1%.

For `O=C(NCc1ccc(Cl)cc1)C(=O)NCC1OCCN1C(=O)c1cccs1` (stereo not shown), the “hERG current change (%, negative = inhibition) at 1uM” value came to 3.06%. In the case of `COc1ccc(C[C@H]2CN3C(=NC[C@@H]3C(C)C)N2C[C@H](C)NC(=O)c2ccc(C)c(Br)c2)cc1` it was -41.9%. In the case of `CN(C)CCNC(=O)/C(=C/c1ccc(-c2ccc(Cl)cc2Cl)o1)NC(=O)c1ccccc1` it was -7.71%; in that of `Cn1c(=O)c2c(ncn2CC(=O)N2CCN(c3ccc([N+](=O)[O-])cc3)CC2)n(C)c1=O`, -69.6%; in that of `Cl.OCCNc1nc(N2CCN(Cc3ccccc3)CC2)nc2ccccc12`, -28.6%.

Consider `Cc1ccc(S(=O)(=O)NC(=O)NCc2ccc(Cl)cc2)cc1`, for which the “hERG current change (%, negative = inhibition) at 1uM” value stood at 10.1%. In the case of `Cc1ccc(N2CC(C(=O)N3CCN(C(=O)c4ccco4)CC3)CC2=O)cc1` (stereo not shown) it was -45.8%.

As to `Cc1ccc2c(CN3CCC(C)CC3)cc(=O)oc2c1`, the “hERG current change (%, negative = inhibition) at 1uM” value is listed as -1.03%. In the case of `CCCCON1C(=O)c2cccc3cccc(c23)C1=O` it was 8.5%. In the case of `O=C(CN1CCOCC1)Nc1ncc(Br)cc1Br` it was 4.34%; in that of `O=C(NCCNC(=O)c1ccc(-c2ccc(Cl)c(Cl)c2)o1)c1cnccn1`, -54.4%. In the case of `CCN1CCN(CCCOc2ccccc2-c2ccccc2)CC1.O=C(O)C(=O)O` it was -16.6%; in that of `C[C@@H](C(=O)NCc1c(F)cccc1Cl)N1C(=O)N2CCc3c([nH]c4ccccc34)[C@@]2(C)C1=O`, 4.12%. As for `O=C(c1ccco1)N1CCN(C(=O)c2ccc(-c3cccc(C(F)(F)F)c3)o2)CC1`, the “hERG current change (%, negative = inhibition) at 1uM” value was -63.5%. Take `Cc1ccc(Nc2nc(NCCCN3CCOCC3)nc(N)c2[N+](=O)[O-])cc1`: the “hERG current change (%, negative = inhibition) at 1uM” value is -56.2%.

As for `Cc1onc(-c2ccccc2)c1C(=O)OCc1nnc(-c2ccccc2)o1`, the “hERG current change (%, negative = inhibition) at 1uM” value is given as 5.73%. As to `Cc1ccc(OCC(=O)NC(=S)Nc2ccc(Br)c(C)n2)cc1`, the “hERG current change (%, negative = inhibition) at 1uM” value is listed as 5.89%. In the case of `COc1ccc(NC(C)=O)cc1S(=O)(=O)N1CCN(C/C=C/c2ccccc2)CC1` it was -48.1%; in that of `O=C(CSc1nc2[nH]ncc2c(=O)[nH]1)Nc1ccc(F)cc1`, 13.3%; in that of `CC(C)Cn1c(N)c(C(=O)NCCN2CCOCC2)c2nc3ccccc3nc21`, -71.5%. Consider `Cc1oc(-c2ccc(Cl)cc2)nc1CN1CCCC(C(=O)NCc2cccnc2)C1` (stereo not shown), for which the “hERG current change (%, negative = inhibition) at 1uM” value was -43.6%. In the case of `COc1ccc(C(OCC(O)CN(C)C2CCCCC2)c2ccc(OC)cc2)cc1` (stereo not shown) it was -29.3%; in that of `CCOC(=O)C1CCN(CC(O)COCc2ccc(Cl)cc2)CC1.Cl` (stereo not shown), -58.6%; in that of `COc1ccc(CNC(=O)C2CCN(C(=O)c3cccc(Cl)c3)CC2)cc1`, -3.93%. In the case of `CCOC(=O)C1CCN(C(=O)CCc2c(C)nc3cc(-c4ccccc4)nn3c2C)CC1` it was -62%.
